Screens (PubChem BioAssay)
Pf growth 96h = P. falciparum growth inhibition at 96 hour, primary screen for plastid delayed-death inhibitors. Potency, µM (highest dose often 28.7 µM), for inactives: top-dose activity change, negative = inhibition, usual class: inhibitors. P. falciparum luciferase reporter growth, 96 h. AID 504834. 320,000 tested, 6.9% active; note: potency is the fitted concentration of half-maximal effect; % is set by controls: 0 for no effect and ±100 for the full control effect
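96 h incubation, 37 C, 5% CO2, of luciferase-reporter P. falciparum-infected RBCs (2% hematocrit, 0.05% parasitemia final) with test compounds; endpoint luminescence.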
Shiga toxin inh = blocks Shiga toxin action in Vero cells | Vero cells, Shiga toxin protein synthesis inhibition reporter | inhibition, % at 38.7 µM | 290,000 tested, 9.2% active | AID 2315; in the data active = inhibition mostly above about 28%, no sharp cut-off; inactive = mostly below about 43%; note: 0% is about no effect
CHX counter = affects cycloheximide protein synthesis inhibition readout, counter-screen. cell reporter, cycloheximide protein synthesis inhibition counterscreen. max response, %. 300,000 tested, 12% active. AID 2314; in the data active = max response mostly above about 13%, no sharp cut-off; inactive = mostly below about 14%; note: read at 38.3 µM for the half of the compounds with a filed dose; 0% is about no effect
LmPK inh = inhibitors of Leishmania mexicana pyruvate kinase; purified LmPK, Kinase-Glo ATP luminescence, 1 h; 290,000 tested, 0.37% active; AID 1721; Potency, µM (top dose mostly 57.5 µM), without a hit: top-dose activity change, negative = inhibition, usual class: inhibitors; Q27686; note: potency is the fitted concentration of half-maximal effect; % is set by controls: 0 for no effect and ±100 for the full control effect
Target sequence (Q27686 whole entry, looked up): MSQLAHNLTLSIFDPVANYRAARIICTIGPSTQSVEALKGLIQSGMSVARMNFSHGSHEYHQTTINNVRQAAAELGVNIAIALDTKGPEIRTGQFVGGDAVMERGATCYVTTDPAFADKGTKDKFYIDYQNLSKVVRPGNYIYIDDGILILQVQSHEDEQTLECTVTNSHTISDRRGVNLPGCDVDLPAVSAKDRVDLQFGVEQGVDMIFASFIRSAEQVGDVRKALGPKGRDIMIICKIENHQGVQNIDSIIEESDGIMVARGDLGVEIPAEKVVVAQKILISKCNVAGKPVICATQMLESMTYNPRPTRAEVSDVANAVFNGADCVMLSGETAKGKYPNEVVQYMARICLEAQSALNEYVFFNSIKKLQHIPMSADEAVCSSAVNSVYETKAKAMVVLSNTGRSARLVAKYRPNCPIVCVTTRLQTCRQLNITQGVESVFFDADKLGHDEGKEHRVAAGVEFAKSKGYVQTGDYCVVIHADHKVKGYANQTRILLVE
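Purified LmPK (0.1 nM) converted ADP (0.1 mM) to ATP with PEP (0.5 mM) in imidazole buffer pH 7.2 with KCl and MgCl2, 1 h at room temperature. ATP was read by Kinase-Glo luminescence; data normalized to uninhibited and no-enzyme controls.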
Pf growth 48h = inhibits P. falciparum growth in the first generation, 48 h. P. falciparum luciferase growth in erythrocytes, 48 h. AID 504832. 310,000 tested, 5.9% active. Potency, µM (titrated, usually from 28.7 µM), for the others: at the highest dose activity change, negative = inhibition, usual class: inhibitors; note: potency is the fitted concentration of half-maximal effect; % is set by controls: 0 for no effect and ±100 for the full control effect
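Growth was read as firefly luciferase luminescence after a 48 h, 37 C, 5% CO2 exposure of compounds to reporter-bearing P. falciparum cultures (0.1% parasitemia, 2% hematocrit final) in Albumax-supplemented RPMI 1640.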
* marks the source's active call; other numbers are inactive results; ? = inconclusive; nt = no result given. Compounds with a hit are over-represented: about 22% of the library has one in this group of screens. Unless noted, calls come from the whole dose curve; as a rule, active = well fitted inhibition curve with a large enough effect; inconclusive = small, poorly fitted or top-dose-only effect, or another doubt; inactive = no such curve, though single readings can be large or run the other way.

SMILES	Pf growth 96h	Shiga toxin inh	CHX counter	LmPK inh	Pf growth 48h
COc1cccc(-c2cc(C(=O)NCC3CCCO3)on2)c1 (centres undefined)	?	48*	36*	-7%	104%
CC(=O)Nc1cc(C)nn1-c1nc2ccccc2s1	193%	52*	33*	5%	462%
Fc1ccc(-c2cnc[nH]2)cc1	nt	35	23*	8%	45%
CC1=NN=C(c2ccc(N)cc2)c2cc3c(cc2C1)OCO3	?	nt	nt	nt	12µM*
CCCn1c(SCC(=O)Nc2cccc(S(=O)(=O)NC3=NCCCCC3)c2)nc2ccccc2c1=O	6.6µM*	-10	-5	-7%	8.3µM*
CC1CCCCN1CCCNc1ccc(C(CC(N)=O)NC(=O)Cc2cccc3ccccc23)cc1[N+](=O)[O-] (centres undefined)	2.1µM*	-13	-2	-1%	?
Cc1cc(F)ccc1NCC(=O)Nc1ccccc1Br	?	116*	26*	2%	?
Cc1cccc(NC(=S)NC(=O)c2oc3ccccc3c2C)n1	32%	56*	38*	5%	66%
O=c1cc(-c2ccc(Cl)cc2)[nH]c2ccccc12	2.1µM*	21	1	5%	1.5µM*
COc1ccc(N2CCN(CCNC(=O)c3ccc4c(c3)[nH]c(=S)n3c5ccccc5nc43)CC2)cc1	10µM*	4	-3	-3%	?
CC(=O)N1CCc2cc(S(=O)(=O)NC(CC(C)C)C(=O)N3CCn4c3nc3ccccc34)ccc21 (centres undefined)	?	-6	3	5%	?
CCOC(=O)C1(CC)NC(c2ccc(OC)c(OC)c2)C2C(=O)N(c3cccc(C(C)=O)c3)C(=O)C21 (centres undefined)	13%	-11	-3	-5%	-17%
Cc1cc(NC(=O)CCC(=O)N(CC(=O)NC2CCCC2)c2ccccc2)no1	15µM*	-3	1	0%	?
COc1ccccc1N1CCN(CC(=O)Nc2nc(C)c(C(=O)N(C)C)s2)CC1	15µM*	2	-3	1%	-27%
CC(=O)O[C@H]1C(=O)[C@@]2(C)C([C@H](OC(=O)c3ccccc3)[C@]3(O)C[C@H](OC(=O)[C@H](O)[C@@H](NC(=O)c4ccccc4)c4ccccc4)C(C)=C1C3(C)C)[C@]1(OC(C)=O)CO[C@@H]1C[C@H]2O (some centres undefined)	?	8	-3	-2%	?
O=c1c(Cc2ccc(Cl)cc2)c(O)ccn1Cc1ccncc1	-19%	-18	3	3%	-13%
C=CCn1ccc(O)c(Cc2ccc(Cl)cc2)c1=O	4%	-10	-3	-2%	-2%
CN(C)C1(CNC(=O)C2CCC(=O)N(CCc3ccc(Cl)cc3)C2)CCCCC1 (centres undefined)	-29%	-15	-1	-9%	?
CC(Oc1ccccc1)C(=O)Nc1nc(-c2ccccn2)cs1 (centres undefined)	2.3µM*	nt	nt	nt	1.9µM*
CCN1C(=O)C(C(=O)Nc2ccc(OC)cc2)C2CC1(C)Oc1ccccc12 (centres undefined)	15%	46*	14	6%	?
CSCCC(NC(=O)COc1ccccc1)C(=O)N1CCCCCC1 (centres undefined)	-26%	nt	nt	nt	?
OCCN1CCN(c2nc(-c3ccccc3O)nc3ccccc23)CC1	?	-1	-3	1%	-17%
COc1cccc(C(=O)N2CCC(N3CC(C)OC(C)C3)CC2)c1 (centres undefined)	-1%	10	-4	0%	3%
CCCCCSc1nc2c(cnn2-c2ccccc2)c(=O)[nH]1	1%	20	1	1%	14%
COC(=O)C1=C(c2ccc(OC)c(OC)c2)C[C@@H]2CC[C@H]1N2C(=O)NCc1cc(C)oc1C(F)(F)F	?	nt	nt	nt	9.3µM*
SMILES	Pf growth 96h	Shiga toxin inh	CHX counter	LmPK inh	Pf growth 48h
O=C(CSc1ncccn1)N/N=C/c1ccc2c(c1)OCO2	-29%	25	34*	-1%	49%
CC1CCCN(c2nc(-c3cccnc3)nc3scc(-c4ccccc4)c23)C1 (centres undefined)	?	51*	21*	-1%	-29%
Cc1ccc2oc(/N=C(\N)NC(=O)C(C)(C)C)nc2c1	-16%	32	27*	-3%	-88%
O=C(Nc1ccccc1Cl)c1ccccc1Cc1ccccc1	0%	9	18	-1%	13%
CCN(CC)CC(O)COC(c1ccccc1)c1ccccc1 (centres undefined)	?	-3	-2	2%	?
COc1ccc(N=Nc2c(N)n[nH]c2N)cc1	112%	45*	27*	3%	53%
CC(/C=C/c1ccco1)=N\NC(=O)c1cc(C)[nH]n1	10%	3	3	2%	5%
O=C(NCc1ccccc1)C1=C[C@H](c2coc3ccccc3c2=O)C[C@H](OCCCCO)O1	10µM*	-12	1	3%	?
CCN(CC)S(=O)(=O)c1ccc(C(=O)Nc2cc3oc4ccccc4c3cc2OC)cc1	?	-5	2	1%	-13%
CCCCn1c(N)c(N(CC(C)C)C(=O)c2ccc(N3C(=O)CCC3=O)cc2)c(=O)[nH]c1=O	10%	nt	nt	nt	-7%
CNC(C(=O)c1ccccc1)C(OC(C)C)c1ccc(Cl)cc1 (centres undefined)	-41%	16	-3	-2%	?
CCOC(=O)c1c(C)n(Cc2ccco2)c2c1cc(O)c1ccccc12	nt	25	22	4%	3.7µM*
CN(C)C(=O)Oc1ccc(Br)cc1C(=O)Nc1ccc(F)c(Cl)c1	?	10	10	10%	1.2µM*
C=CCN1C[C@H](C)N([C@H](c2ccc(C(=O)N(CC)CC)cc2)c2cccc(OC)c2)C[C@H]1C	-25%	nt	nt	nt	4.8µM*
COc1cc(/C=C2\SC(=O)N(CCN)C2=O)ccc1OS(=O)(=O)c1cc(C)ccc1C	-25%	-29	-13	-7%	-1%
Cc1nc2ccccc2c(=O)n1/N=C/c1ccc(C(C)C)cc1	50%	38*	22*	-7%	42%
COc1ccccc1C(=O)NCc1ccco1	17%	-7	-1	5%	13%
Cc1cccc(-n2c(C)nc3c(cnn3-c3ccc(F)cc3)c2=O)c1	9.3µM*	31	39*	-4%	?
CCc1cc(=O)oc2cc(C)cc(OC(C)C(=O)NCc3cccnc3)c12 (centres undefined)	?	3	-2	1%	?
O=C(CCCN1C(=O)c2ccccc2C1=O)N1CCCCC1	5.2µM*	28	12	3%	25%
C=C1CCc2c([nH]c3ccc(OCC(C)C)cc23)C1=O	22%	-3	2	-4%	7%
Cc1cc(NC(=O)CCC(=O)N(c2cccnc2)C(C(=O)NC2CCCC2)c2ccccc2)no1 (centres undefined)	29%	-8	-4	-3%	-20%
CC1CCN(C(=O)CSc2nnc(-c3cccs3)o2)CC1	?	63*	45*	0%	19%
O=C(O)Cn1c(SCCOc2ccccc2)nc2ccccc21	8.3µM*	4	8	-3%	13%
Cc1cccc(NC(=O)c2cc(NC(=O)c3ccccc3)ccc2N2CCCCC2)c1	-4%	-3	-5	3%	nt
CCOC(=O)c1c(C)n(CC)c2c1cc(O)c1ccccc12	6%	-1	-2	3%	-34%
